Assay outcomes from PubChem.
TTR transcr act: TTR transcription activation, primary screen; SH-SY5Y TTR promoter Gaussia luciferase, luminescence; 100% = recombinant luciferase protein wells; activation, % at 16.7 µM; hit rate 1.3% among 92,000;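 active = activation above the mean of all tested compounds plus 3 SD, cut at about 9.5% in these data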;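 note: cells exposed to compounds for one day before reading; 0% = median of all test compound wells on the plate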
HuH7 TTR inh: decreases TTR transcription in HuH7 cells in activator counter-screen; shares compounds with TTR transcr act; HuH7 TTR promoter-Gaussia luciferase reporter, luminescence; inhibition, % at 16.7 µM; hit rate 4% among 1,100;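 active = average inhibition above the solvent-only control wells' mean plus 3 SD, cut at about 15% in these data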;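 note: 0% = cells with DMSO only and 100% = cells with inhibitor control FD; inhibitors lower well luminescence so higher value means more inhibition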
TTR up confirm: confirmation of human transthyretin transcription activators; activation, % at 16.7 µM; AID 1117280; SHSY5Y TTR promoter Gaussia luciferase, luminescence; 100% = purified Lucia enzyme wells, no cells; shares compounds with TTR transcr act; 1,100 tested, under 10 active;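 active = mean activation above a set limit taken from the earlier primary screen, cut at about 11% in these data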;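 note: 0% = DMSO-treated cells and 100% = recombinant Lucia luciferase without cells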
* hit, by the source's call. The full list was thinned out, with hits kept by preference.

SMILES	TTR transcr act	others
Cc1nn2cc(-c3cccc(Cl)c3)cnc2c1Cl	-1
COc1cccc(NC(=O)CSc2ccc(-c3sc(C)nc3C)nn2)c1	-2
O=C(C1CCCCC1)n1ccc2ccc(-c3ccc4ccn(Cc5ccccc5)c4c3)cc21	4
O=C1[C@@H]2Cc3c([nH]c4ccccc34)C(c3cccc([N+](=O)[O-])c3)N2C(=O)CN1C1CCN(Cc2ccccc2)CC1 (some centres undefined)	-4
COC(=O)c1ccc2nc(C3CCCCC3)c(Cc3ccccc3)n2c1	14*	HuH7 TTR inh=14;TTR up confirm=-1
COc1ccc(CCC(=O)N2CCN(C3CCCCC3)CC2)cc1	14*	HuH7 TTR inh=-14;TTR up confirm=0
COC(=O)[C@@]12CCCCC=C1N(CCc1ccc(Cl)cc1)C(=O)[C@H]2CC(=O)NCC12CC3CC(CC(C3)C1)C2	-1
CCCC1CCC2(CC1)CCC2OC(=S)Nc1ccccc1Cl (centres undefined)	2
C[C@H](CO)N1C[C@H](C)[C@H](CN(C)C(=O)C2CC2)OCc2cnnn2CCCC1=O	1
CC(C)c1ccc(C(=O)Nc2cc(Cl)ccc2C(=O)O)cc1	1
COc1cccc(/C=N/NC(=O)c2cc(C34CC5CC(CC(C5)C3)C4)[nH]n2)c1	17*	HuH7 TTR inh=-12;TTR up confirm=0
O=[N+]([O-])c1cc(Cl)ccc1-c1nc(-c2ccncc2)no1	10*	HuH7 TTR inh=-3;TTR up confirm=0
CCCCn1c(N)c(N(CCC(C)C)C(=O)COC(=O)c2cccnc2SC)c(=O)[nH]c1=O	0
CC/C(=N/NC(=O)CCC(=O)Nc1ccccc1OC)c1ccccc1	5
CCC(=O)Nc1ccc(NC(=O)CSc2nnc(-c3ccco3)n2C)cc1	2
CC1CCC2(CC1)CCC2NCc1ccc(Cl)cc1 (centres undefined)	0
O=C(O)CCN1C(=O)/C(=C/c2cccc(OCc3ccc(F)cc3)c2)SC1=S	-1
CCOc1ccc(N2C(=O)CC(Sc3nc(C)cc(C)c3C#N)C2=O)cc1 (centres undefined)	0
CCC1CCCCN1C(=O)n1ncc(C(O)(c2ccccc2)c2ccccc2)n1 (centres undefined)	0
O=C(c1cccs1)n1ccc2ccc(-c3ccc4ccn(C(=O)c5cccs5)c4c3)cc21	-1
CC12CC3CC(C)(C1)CC(C(=O)NC(=S)N1CCCCC1)(C3)C2	14*	HuH7 TTR inh=-6;TTR up confirm=0
NC(=O)C1CCN(c2ccnc(Cl)n2)CC1	2
C[C@H]1C2CC(OC(=O)Nc3ccc(C(F)(F)F)cc3)C(C2)[C@H]2CCCCN21 (some centres undefined)	1
CCN(CC)c1ccc(/C=N/NC(=O)c2ccc([N+](=O)[O-])cc2)cc1	0
CC1CCC2(CC1)CCC2NCc1ccc(Br)cc1 (centres undefined)	2
SMILES	TTR transcr act	others
C[C@H](CO)N1C[C@H](C)[C@@H](CN(C)S(=O)(=O)c2ccc3ccccc3c2)OCc2cn(nn2)CCCC1=O	0
CCOC(=O)[C@]12CCCC=C1N(Cc1ccc(OC)cc1)C(=O)[C@@H]2CC(=O)N1CCSCC1	-1
O=C(NCc1cccc(C(F)(F)F)c1)O[C@H]1CC[C@@]23CCCN2C(=O)CCC[C@H]3C1	3
COC(=O)c1cnn(-c2ccccc2)c1/C=N/NC(=S)Nc1ccccc1	11*	HuH7 TTR inh=-5;TTR up confirm=-1
C[C@@H]1CN([C@@H](C)CO)C(=O)CCCn2nncc2CO[C@@H]1CN(C)C(=O)c1ccc(N2CCN(C)CC2)cc1	-1
O=C(NNC(=O)c1ccc(Cl)cc1Cl)c1csc(-c2cccnc2)n1	-3
Cc1ccc(N/C=C2\CCCCC2=O)nc1	9.9*	HuH7 TTR inh=-9;TTR up confirm=0
COc1ccc(CNC(=O)/C=C/c2ccco2)cc1OC	13*	HuH7 TTR inh=-7;TTR up confirm=0
CC1CN(C2CCCCC2)C(=S)NC1=O (centres undefined)	2
CCN(CC)CCCNC(=O)C1(N[C@@H](Cc2c[nH]c3ccccc23)C(=O)NCC(OC)OC)CCCCC1	0
CNc1nc(N)c([N+](=O)[O-])c(Nc2cccc(Br)c2)n1	1
COc1ccc(CN(CC2CCC(C(=O)O)CC2)C(=S)Nc2ccc(C)c(Cl)c2)cc1 (centres undefined)	0
C[C@H]1[C@@H](OC(=O)N2CCN(c3ccccc3)CC2)CC[C@@]23CCCN2C(=O)CCC[C@@H]13	-1
COc1ccc(/C=C/C(=O)NCc2ccc3c(c2)OCO3)cc1OC	1
CC(C)(C)c1ccc(S(=O)(=O)N2CCN(Cc3cc4c(cc3O)OCO4)CC2)cc1	15*	HuH7 TTR inh=-7;TTR up confirm=1
CCC[C@H]1[C@@H](OC(=O)NCc2cccc(C(F)(F)F)c2)CC[C@@]23CCCN2C(=O)CCC[C@@H]13	1
Cn1ccsc1=NC(=O)c1ccccc1OC(F)F	1
CCOc1ccc2nc(SCc3cccc(C)c3)nc(C)c2c1	1
